Broadly, the Inhibition is the percentage by which the read-out fell short of the control. Read a high Inhibition as a response far below the control.

What all share (assay type): functional
In assay [1] the test system is Plasmodium falciparum. The assay is described as follows: GSK_TCMDC: Inhibition of Plasmodium falciparum 3D7 in whole red blood cells, using parasite LDH activity as an index of growth. Test compounds present at 2uM.
In assay [2] the test system is Plasmodium falciparum. The assay is described as follows: GSK_TCMDC: Inhibition of Plasmodium falciparum Dd2 in whole red blood cells, using parasite LDH activity as an index of growth. Test compounds present at 2uM.
For assay [3], the system named is HepG2. The assay is described as follows: GSK_TCMDC: Percent inhibition of human HepG2 cell line. Test compounds present at 10uM.

Each structure is given as a SMILES string.

Take `COc1ccc2nccc([C@@H](O)CN3CCC(NC(=O)C(c4ccccc4C)N4CCC(Cc5ccccc5)CC4)CC3)c2c1` (some centres not stated): the Inhibition in assay [1] was 100%; in assay [2], 97%; in assay [3], 10%.
For `Cc1ccc(NC(=O)Nc2cccc(Cl)c2)cc1-c1ccc(C(=O)Nc2ccncc2)cc1`, in that order: 97%, 49% and 67%.
Take `CCN1CCN(c2cc(C)c3cc(NC(=O)C=Cc4cccc(OC)c4OC)ccc3n2)CC1`: the Inhibition in assay [1] is 99%; in assay [2], 38%; in assay [3] it was 18%.
On to `CC12CCC(=O)N1C(C(=O)Nc1cccc(C(=O)Nc3cccc(C(F)(F)F)c3)c1)CS2` (configuration not stated), for which the Inhibition in assay [1] was found to be 92%; in assay [2] it was 89%; in assay [3], 6%.
The corresponding values for `Cl.N=C(N)Nc1ccc(OCCCCCOc2ccc(NC(=N)N)cc2Br)c(Br)c1` are 92%, 95% and 27%.
`O=C(Nc1cc(Cl)cc(Cl)c1)Nc1ccccc1C(=O)NC1CCCCC1`: the Inhibition in assay [1] is 100%; in assay [2] it was 100%; in assay [3], 12%.
With `C=CCN1C(=O)c2[nH]nc(-c3cc(C)c(C)cc3O)c2C1c1cccc(Br)c1` (configuration not stated), the Inhibition in assay [1] came to 90%; in assay [2], 82%; in assay [3] it was 0%.
For `FC(F)(F)c1cccc(CNCC2CCN(CC3CCCCC3)CC2)c1.O=C(O)C(F)(F)F`, the Inhibition in assay [1] is recorded as 100%; in assay [2] it was 24%; in assay [3], 21%.
Take `Cc1c(CNCCCNc2cc(=O)c3ccccc3[nH]2)sc(-c2ccco2)c1Br.Cl`: the Inhibition in assay [1] turned out to be 93%; in assay [2], 39%; in assay [3] it was 0%.
Consider `CC(Oc1ccc(Cl)cc1Cl)c1nc(-c2ccc(NC(=O)c3ccco3)cc2)no1` (configuration not stated), for which the Inhibition in assay [1] is given as 92%; in assay [2] it was 82%; in assay [3] it was 7%.
The corresponding values for `Cl.N=c1c2c(n(Cc3cccc(Cl)c3)c3c1CCC3)CCCC2` are 97%, 86% and 0%.
`Cn1cc(C(=O)Nc2cccc(-c3cccc(-c4nc5ccccc5[nH]4)c3)c2)n(C)c1=O`: the values for the Inhibition in assay [1], in assay [2] and in assay [3] were 99%, 60% and 0%, respectively.
On to `CN(C)CC(O)C(O)(c1ccccc1)c1ccc(F)cc1.Cl` (configuration not stated), for which the Inhibition in assay [1] is reported as 93%; in assay [2], 10%; in assay [3] it was 0%.
Regarding `Cc1c(F)cc(C(=O)NC2CC2)cc1-c1ccc2c(c1)c(C)nn2S(=O)(=O)c1cccs1`, the Inhibition stood at 91% in assay [1], 92% in assay [2] and 34% in assay [3].
Regarding `CN(C)CCCN(C)c1cccc2c1nc(-c1cccnc1)n2CCNCc1ccccc1.O=C(O)C(F)(F)F`, the Inhibition in assay [1] stood at 89%; in assay [2], 88%; in assay [3] it was 4%.
The corresponding values for `CN(C)CCCOc1cccc(CCNCc2cccc(Oc3ccc(Cl)cc3)c2)c1.O=C(O)C(F)(F)F` are 93%, 67% and 72%.
As to `Cc1cccc2nc(-c3cccc(-c4ccc(NC(=O)CN5CCOCC5)cc4)c3)[nH]c12`, the values for the Inhibition in assay [1], in assay [2] and in assay [3] were 94%, 12% and 59%, respectively.
For `Cc1[nH]c(C)c(-c2ccc(-c3ccccc3F)nc2)c(=O)c1Cl`, the figures for the Inhibition in assay [1], in assay [2] and in assay [3] were 97%, 97% and 7%, respectively.
Regarding `CC(=NNC(=N)N)c1ccc2c(ccc3ccccc32)c1.Cl`, the values for the Inhibition in assay [1], in assay [2] and in assay [3] were 100%, 15% and 47%, respectively.
For `Cc1cccc2nc(-c3ccc(-c4cccc(NCc5cn6cccnc6n5)c4)cc3)[nH]c12`, in that order: 94%, 63% and 9%.
As to `CN1CCN(c2cc(-c3cccnc3)nc(-c3ccncc3)n2)CC1`, the Inhibition in assay [1] was 100%; in assay [2] it was 89%; in assay [3] it was 11%.
With `COC(=O)c1cccc(NC(=O)NC2CCN(c3ccnc(Nc4cc(OC)c(OC)c(OC)c4)n3)C2)c1` (configuration not stated), the results for the Inhibition in assay [1], in assay [2] and in assay [3] were 99%, 68% and 7%, respectively.
Consider `CC(=O)Nc1ncc(C(=O)Nc2cccc(-c3ccc(-c4nc5cc(F)ccc5[nH]4)cc3)c2)s1`, for which the results for the Inhibition in assay [1], in assay [2] and in assay [3] were 94%, 78% and 18%, respectively.
For `O=C(Cn1c(CCc2cccc(F)c2F)nc(=O)c2ccccc21)N(CCCN1CCCC1)Cc1ccc(-c2ccc(C(F)(F)F)cc2)cc1.O=C(O)C(O)C(O)C(=O)O`, in that order: 100%, 80% and 54%.
For the compound `Cc1ccc(C(NC(=O)C2CCCCC2)c2ccc3cccnc3c2O)cc1` (configuration not stated), the Inhibition is 91% in assay [1], 59% in assay [2] and 69% in assay [3].
As to `COc1ccc(CN2CCC(NCc3cccc([N+](=O)[O-])c3)CC2)cc1.O=C(O)C(F)(F)F`, the Inhibition stood at 92% in assay [1], 3% in assay [2] and 6% in assay [3].
`CCCCOc1c(CNCCCCCCNCc2ccc3ccccc3c2OCCCC)ccc2ccccc12.CS(=O)(=O)O`: the Inhibition in assay [1] is given as 96%; in assay [2], 89%; in assay [3] it was 99%.
With `Cn1c(NC2CCN(CC3CCN(C(=O)/C=C/c4ccc(Cl)c(Cl)c4)CC3)CC2)nc2ccccc21`, the Inhibition in assay [1] came to 100%; in assay [2], 100%; in assay [3], 99%.
As to `COc1cc(C(=O)N2CCN(C(C)C)CC2)ccc1CN(C)CCCN1CCN(c2cccc(Cl)c2Cl)CC1.Cl`, the Inhibition in assay [1] is reported as 100%; in assay [2] it was 87%; in assay [3] it was 56%.

The record behind these values is ChEMBL document CHEMBL1157539, “Thousands of chemical starting points for antimalarial lead identification” (Nature, 2010).
